We go through 15 compounds from PubChem BioAssay (NCATS).

Several values for one entry are separate records, joined by “and”; a condition that tells them apart may be missing. Equal values may be shown once. Inconclusive results are not listed. A number with no mark means an inactive call. Activity calls are given as the source filed them. The call rests on the fitted dose curve; in most records, active means well fitted inhibition curve with a large enough effect; inconclusive means small, poorly fitted or top-dose-only effect; inactive means flat fitted curve, though single readings scatter.

For assay [1], the system named is HB3. The assay is described as follows: qHTS profiling for inhibitors of Plasmodium falciparum proliferation (AID 504749). Particulars: P. falciparum in erythrocytes, SYBR Green DNA, 72 h; series mostly up to 28.7 µM. In a few lines: (§1)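 SYBR Green fluorescence of parasite DNA, read after lysis and overnight dark incubation, measured growth over 72 h in erythrocyte culture at 0.3% parasitemia and 2.5% hematocrit. Data normalised to DMSO and 0.29 uM artemisinin, with plate-drift correction.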
(Quantitative high-throughput screening tests each substance at several concentrations.)

Assay [2] has as its system ICS. Described as above. Conditions: P. falciparum in erythrocytes, SYBR Green DNA, 72 h; series mostly up to 28.7 µM. The method, boiled down:
as §1

For assay [3], the system named is JCK. Described as above. Conditions: P. falciparum in erythrocytes, SYBR Green DNA, 72 h; series mostly up to 28.7 µM. In a few lines:
as §1

The subject of assay [4] is N140. Described as above. Conditions: P. falciparum in erythrocytes, SYBR Green DNA, 72 h; series mostly up to 28.7 µM. In a few lines:
as §1

Assay [5] has as its system P93_24. The description is as above. Conditions: P. falciparum in erythrocytes, SYBR Green DNA, 72 h; series mostly up to 28.7 µM. In a few lines:
as §1

The test system of assay [6] is P94_40. Described as above. Conditions: P. falciparum in erythrocytes, SYBR Green DNA, 72 h; series mostly up to 28.7 µM. The method, boiled down: as §1
Assay [7] relates to PAD. The assay is described as above. Particulars: P. falciparum in erythrocytes, SYBR Green DNA, 72 h; series mostly up to 28.7 µM. In a few lines:
as §1

Assay [8] concerns PC15. Described as above. Conditions: P. falciparum in erythrocytes, SYBR Green DNA, 72 h; series mostly up to 28.7 µM. The method, boiled down: as §1
Assay [9] concerns PC26. The description is as above. Conditions: P. falciparum in erythrocytes, SYBR Green DNA, 72 h; series mostly up to 28.7 µM. The method, boiled down:
as §1

Assay [10] has as its system PC49. Described as above. Particulars: P. falciparum in erythrocytes, SYBR Green DNA, 72 h; series mostly up to 28.7 µM. The method, boiled down: as §1
The test system of assay [11] is SC27B. The description is as above. Particulars: P. falciparum in erythrocytes, SYBR Green DNA, 72 h; series mostly up to 28.7 µM. In a few lines: as §1
Assay [12] deals with TAB109. The description is as above. Particulars: P. falciparum in erythrocytes, SYBR Green DNA, 72 h; series mostly up to 28.7 µM. In a few lines: as §1
The test system of assay [13] is TAB113. Described as above. Conditions: P. falciparum in erythrocytes, SYBR Green DNA, 72 h; series mostly up to 28.7 µM. The method, boiled down: as §1
In assay [14] the test system is TAB165. The description is as above. Conditions: P. falciparum in erythrocytes, SYBR Green DNA, 72 h; series mostly up to 28.7 µM. In a few lines:
as §1

Assay [15] concerns W2. Described as above. Conditions: P. falciparum in erythrocytes, SYBR Green DNA, 72 h; series mostly up to 28.7 µM. The method, boiled down: as §1
The test system of assay [16] is CRL-7250. The assay is described as follows: Cytotoxic Profiling of Annotated Libraries Using Quantitative High-Throughput Screening (AID 1296008). On max response: on the % scale 0 is the no-effect control and ±100 the full control effect. Conditions: Five cell lines viability, CellTiter-Glo ATP luminescence, 48-72 h; max response: stronger effect = lower value. The method, boiled down: (§2)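 Cytotoxicity was measured as CellTiter-Glo ATP luminescence, read after 10 min at room temperature. Compound treatment of the cells lasted 48 or 72 hr at 37 degrees Celsius in a qHTS format.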
For orientation: ATP-based viability assays read luminescence as a measure of living cells.

Assay [17] relates to HaCat. The description is as above. Conditions: Five cell lines viability, CellTiter-Glo ATP luminescence, 48-72 h; max response: stronger effect = lower value. The method, boiled down: as §2
For assay [18], the system named is KB-3-1. The description is as above. Particulars: Five cell lines viability, CellTiter-Glo ATP luminescence, 48-72 h; max response: stronger effect = lower value. In a few lines:
as §2

In assay [19] the test system is NIH3T3. The assay is described as above. Conditions: Five cell lines viability, CellTiter-Glo ATP luminescence, 48-72 h; max response: stronger effect = lower value. The method, boiled down:
as §2

The test system of assay [20] is HEK293. Described as above. Conditions: Five cell lines viability, CellTiter-Glo ATP luminescence, 48-72 h; max response: stronger effect = lower value. In a few lines: as §2
Further: nearly all actives have a fitted effect of over 60% in size.
Potency means the concentration at half of the fitted maximal effect.

As for `CCOC(=O)C(C#N)=C(c1ccccc1)c1ccccc1`, the Potency entry in [1], in assay [2], in assay [3], in assay [4], in [5] and in assay [6] was “inactive” each time. The Potency entry in [7], in assay [8], in assay [9], in [10], in assay [11] and in [12] was “inactive” in each case. The Potency entry in assay [13], in assay [14] and in assay [15] was “inactive” in each case. The max response in assay [16] is -5.66%; in assay [17], -20.2%; in assay [18] it was 1.81%; in assay [19] it was 3.96%.
In the case of `CCN1CCCC(OC(=O)C(c2ccccc2)c2ccccc2)C1` (stereo unspecified), the outcome in assay [16] was inactive. In addition, the max response in assay [17] is -8.51%; in assay [18], -9.59%; in assay [19], 2.04%.
As to `O=C(CCCN1CC=C(n2c(=O)[nH]c3ccccc32)CC1)c1ccc(F)cc1`, the max response in assay [16] was -30.7%; in [17], -9.03% and -18.9%; in assay [18] it was 3.95% and 1.87%; in assay [19], -10.6%.
On to `Cc1ccc(O)c([C@H](CCN(C(C)C)C(C)C)c2ccccc2)c1`, for which the Potency in [1] is 7.94 µM (active); in assay [2] it was 1 µM (active); in [3], 7.94 µM (active); in [4] it was 2 µM (active); in assay [5] it was 4.47 µM (active); in assay [6], 2.24 µM (active). Also, the Potency is 2.82 µM (active) in assay [7]; 3.16 µM (active) in [8]; 4.78 µM (active) in [9]; 3.16 µM (active) in assay [10]; 4.47 µM (active) in [11]; 3.55 µM (active) in [12]. Moreover, the results for the Potency in assay [13], in [14] and in assay [15] were 3.98 µM (active), 2.24 µM (active) and 0.849 µM (active), respectively. Moreover, the max response was -4.37% in assay [16], -10.6% in assay [18] and -1.6% in assay [19]. The outcome in assay [17] was inactive.
Consider `CC(C)n1c(/C=C/[C@@H](O)C[C@@H](O)CC(=O)O)c(-c2ccc(F)cc2)c2ccccc21`, for which the Potency in [16] was 1.5 µM (active); in assay [20], 16.8 µM (active); in [19], 11.9 µM (active).
Consider `C[N+]1(CC2COC(c3ccccc3)(C3CCCCC3)O2)CCCCC1` (stereo unspecified), for which the Potency in assay [1] is 4.47 µM (active); in assay [2], 4.47 µM (active); in [3], 12.6 µM (active); in assay [4], 11.2 µM (active); in assay [5], 6.31 µM (active); in assay [6], 4.47 µM (active). Moreover, the Potency in assay [7] is 5.01 µM (active); in assay [8] it was 5.62 µM (active); in assay [9], 4.26 µM (active); in assay [10], 6.31 µM (active); in assay [11], 7.08 µM (active); in [12], 6.31 µM (active). The figures for the Potency in [13], in assay [14] and in assay [15] were 5.01 µM (active), 5.01 µM (active) and 5.36 µM (active), respectively. The max response in assay [16] is -1.29%; in [17], 3.15%; in [18], -6.02%; in assay [19] it was -8.34%.
`CC(=O)O[C@]1(C(C)=O)CC[C@H]2[C@@H]3C=C(C)C4=CC(=O)CC[C@]4(C)[C@H]3CC[C@@]21C`: the max response in assay [16] is -4.16%; in assay [17] it was -4.96%; in assay [18] it was 11.8%; in [19], 0.169%.
On to `CCCCCCCCCCC[C@@H](C[C@@H]1OC(=O)[C@H]1CCCCCC)OC(=O)[C@H](CC(C)C)NC=O`, for which the result in assay [16] and in [17] was inactive. Also, the max response is -9.82% in assay [18] and 1.98% in [19].
For `CCN1/C(=C/C=C/c2sc3ccccc3[n+]2CC)Sc2ccccc21`, the Potency is 0.251 µM (active) in assay [1]; 0.1 µM (active) in [2]; 0.398 µM (active) in assay [3]; 0.251 µM (active) in assay [4]; 0.112 µM (active) in assay [5]; 0.112 µM (active) in assay [6]. The Potency in [7] is 0.282 µM (active); in assay [8], 0.316 µM (active); in [9] it was 0.849 µM (active); in assay [10] it was 1.12 µM (active); in [11] it was 0.282 µM (active); in assay [12] it was 0.141 µM (active). For the same compound, the Potency in [13] is 0.141 µM (active); in assay [14], 0.141 µM (active); in [15], 0.0953 µM (active); in [16], 0.13 µM (active); in [17], 2.91 µM (active); in [18] it was 7.31 µM (active). Besides, in [19], the Potency is 1.84 µM (active).
`OC[C@H]1O[C@@H]2O[C@H]3[C@H](O)[C@@H](O)[C@@H](O[C@H]4[C@H](O)[C@@H](O)[C@@H](O[C@H]5[C@H](O)[C@@H](O)[C@@H](O[C@H]6[C@H](O)[C@@H](O)[C@@H](O[C@H]7[C@H](O)[C@@H](O)[C@@H](O[C@H]8[C@H](O)[C@@H](O)[C@@H](O[C@H]1[C@H](O)[C@H]2O)O[C@@H]8CO)O[C@@H]7CO)O[C@@H]6CO)O[C@@H]5CO)O[C@@H]4CO)O[C@@H]3CO`: the Potency entry in assay [1], in [2], in [3], in assay [4], in assay [5] and in [6] was “inactive” throughout. Also, the Potency result in assay [7], in [8], in assay [9], in assay [10], in assay [11] and in assay [12] was “inactive” each time. Also, the Potency result in [13], in [14] and in assay [15] was “inactive” throughout. The call in [16] and in [20] was inactive. Also, the max response in assay [19] is -2.76%.
On to `C#C[C@]1(O)CC[C@H]2[C@@H]3[C@H](C)CC4=C(CCC(=O)C4)[C@H]3CC[C@@]21C`, for which the max response in assay [16] was -3.96%; in assay [18], -4.12%; in assay [19], -7.98%. The compound was called inactive in assay [17].
As to `CCCCCCCCCCCCCCC[C@H](O)[C@@H](N)CO`, the max response is -2.05% in assay [16], -24.2% in assay [17], -4.68% in assay [18] and -9.49% in [19].
As to `NC(=O)n1c(O)c(C(=O)c2cccs2)c2cc(Cl)ccc21`, the Potency result in [1], in assay [2], in [3], in [4], in assay [5] and in [6] was “inactive” each time. Moreover, the Potency entry in assay [7], in assay [8], in [9], in assay [10], in assay [11] and in assay [12] was “inactive” in each case. Moreover, the Potency entry in [13] and in [14] was “inactive” each time. Also, the max response is 4.52% in assay [16], 2.04% in assay [18] and 0.218% in assay [19]. Also, the compound was called inactive in assay [17].
As for `COc1ccc2c(c1)c1c3n2CCN(C)C3=NCC1`, the Potency result in [1], in assay [2], in assay [3], in assay [4], in assay [5] and in assay [6] was “inactive” each time. For the same compound, the Potency result in assay [7], in [8], in assay [9], in assay [10], in assay [11] and in assay [12] was “inactive” throughout. The Potency result in [13], in [14] and in [15] was “inactive” in each case. In addition, the result in [16] was inactive. In addition, the figures for the max response in assay [20] and in [19] were 3.32% and 0.478%, respectively.
Take `COc1cc(C(=O)NCc2ccc(OCCN(C)C)cc2)cc(OC)c1OC`: the Potency result in assay [1], in assay [2], in assay [3], in assay [4], in assay [5] and in [6] was “inactive” throughout. The Potency entry in assay [7], in [8], in assay [9], in assay [10], in assay [11] and in [12] was “inactive” in each case. The Potency result in assay [13], in assay [14] and in assay [15] was “inactive” each time. Moreover, the max response in assay [16] is -8.61%; in assay [17], 4.17%; in assay [18], -11.1%; in assay [19], -0.23%.
